Screens: PubChem, several laboratories
CSC inhib – cancer stem cell viability inhibitors, primary screen, luminescence. cancer stem cell-like cells viability. inhibition, % at 7.5 µM. 300,000 compounds, 1.1% hits. AID 2717, 2010; in the data active = inhibition above about 75%; inconclusive = no clear call, values can overlap the other calls; tested in HMLE shEcad cells
SKKanGAS inh – S. pyogenes SKKanGAS growth inhibitors in kanamycin, primary screen, streptokinase expression inhibitor project, SKKanGAS strain, BacTiter-Glo luminescence | AID 1662, 2009 | inhibition, % at 7.5 µM | 6 h | 300,000 compounds, 1.3% hits;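 active = mean replicate score, as percent of positive control median, at least 50; inconclusive = mean below 50 but one replicate at or above 50; inactive = mean and every replicate below 50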;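 note: strain carries kanamycin resistance gene driven by streptokinase promoter and grows in 40 µg/ml kanamycin; loss of luminescence reflects streptokinase promoter inhibition or plain growth inhibition; 0% = median of DMSO wells and 100% = positive control at its reference dose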
Mdm2 MdmX PPI – inhibitors of human Mdm2-MdmX association, primary screen, cell-based, luminescence, split luciferase, SaOS-2, uHTS. inhibition, % at 8 µM. 330,000 compounds, 3% hits. Protein Mdm4 (Homo sapiens) + E3 ubiquitin-protein ligase Mdm2 (Homo sapiens), …. SaOS-2 split-luciferase Mdm2/MdmX complementation. AID 485346, 2010;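 active = inhibition of at least 50% at 8 µM in the primary screen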
Calb FLC – C. albicans growth inhibition with fluconazole, primary screen, CaCi-2 strain, Alamar Blue fluorescence; C. albicans CaCi-2 (fluconazole-resistant clinical isolate) + fluconazole, 48 h; growth inhibition, % (test concentration not listed); 300,000 compounds, 0.57% hits; AID 1979, 2009;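 active = growth inhibition above about 58% in most replicates, limit read from the data, passing the limit was not always enough; inconclusive = exactly half the replicates above a set limit; inactive = most replicates below a set limit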;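 note: all wells also contain fluconazole at 8 µg/ml as a sub-toxic cotreatment; 0% = median of DMSO wells and 100% = median of geldanamycin control wells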
MPTP block – mitochondrial permeability transition pore inhibitors, primary screen, biochemical, isolated mouse mitochondria, absorbance; Ca2+ swelling absorbance, 30 min; inhibition, % at 10 µM; 360,000 compounds, 1.4% hits; AID 602449, 2012;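 active = inhibition of 50% or more, scaled per plate between neutral and stimulator controls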;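 note: 0% = DMSO wells given calcium and 100% = 1 mM EGTA wells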
Beta apoptosis – inhibitors of cytokine-induced beta cell apoptosis, primary screen, luminescence; INS-1E cytokine-induced death, ATP luminescence, 48 h; percent of positive-control rescue, neutral wells zero; protection from apoptosis, % (no concentration beside the values); 300,000 compounds, 0.8% hits; AID 435005, 2010;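 active = Every replicate reaches about 75%, or at least half do and their mean reaches it too, limit read from the data; inconclusive = At least half of replicates reach the limit but their mean does not; inactive = Under half of replicates reach the limit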;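 note: 0% = cytokine-treated negative control wells and 100% = positive control rescue; higher means more ATP so stronger rescue from cytokine killing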
Rh123 counter – fluorescence retest of MPTP screen hits in isolated mitochondria, single concentration; shares compounds with MPTP block; membrane potential, Rhodamine 123 fluorescence; inhibition, % at 10 µM; 5,000 compounds, 78% hits; in the data active = inhibition above about 22%;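 note: 0% = DMSO vehicle and 100% = positive control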
MPTP abs DR – mitochondrial permeability transition pore inhibitors, dose response, biochemical, absorbance, uHTS hits; isolated mitochondria swelling; AID 651561, 2012; shares compounds with MPTP block; IC50, µM; 780 compounds, 58% hits; in the data active = IC50 below about 20 µM
MPTP cs DR – fluorescent counter-screen in isolated mitochondria, dose response, counter-screen for MPTP inhibitor project, biochemical, fluorescence, uHTS hits; shares compounds with MPTP block; AID 651564, 2012; isolated mitochondria counterscreen, fluorescence read-out; 780 compounds, 49% hits; IC50, µM; in the data active = IC50 below about 80 µM
Numbers without * were called inactive. An excerpt weighted towards active compounds, which were near 5.4% of everything screened.

Results for CN(C)S(=O)(=O)c1ccc(C(=O)N2CCOCC2)cc1 ?
CSC inhib: -14; SKKanGAS inh: 13; Mdm2 MdmX PPI: 11; Calb FLC: 1; MPTP block: -3; Beta apoptosis: -6

What do the screens show for `O=C(Nc1cccc(F)c1)Nc1ccc2c(c1)C(=O)OC2`?
CSC inhib: -3; SKKanGAS inh: -1; Mdm2 MdmX PPI: -32; Calb FLC: 4; MPTP block: 49; Beta apoptosis: -9

How did CC(C)(C)c1ccc(N/N=C(\C#N)S(=O)(=O)C(C)(C)C)cc1 do in these assays?
CSC inhib: 1; SKKanGAS inh: -1; Mdm2 MdmX PPI: 26; Calb FLC: -1; MPTP block: 86*; Beta apoptosis: 27; Rh123 counter: 86*

What do the screens show for `O=C(/C=C/c1ccccc1)NC(=S)Nc1ccc(N2CCOCC2)cc1`?
CSC inhib: 5; SKKanGAS inh: -5; Mdm2 MdmX PPI: 32; Calb FLC: 5; MPTP block: 2; Beta apoptosis: -2

What do the screens show for `Cc1c(C)n(Cc2ccccc2)c2ccc(C(=O)OCCCN(C)C)cc12`?
CSC inhib: 0; SKKanGAS inh: 6; Mdm2 MdmX PPI: 39; Calb FLC: -1; MPTP block: 78*; Beta apoptosis: 13; Rh123 counter: -3

How did CN(Cc1ccco1)C(=O)CSc1nn2c(=O)c(C(C)(C)C)nnc2s1 do in these assays?
CSC inhib: -4; Mdm2 MdmX PPI: 13; MPTP block: 0; Beta apoptosis: -3

What do the screens show for `S=C1NC[C@H](Cc2ccccc2)N1CC1CCN(CCCC2CCCC2)CC1`?
MPTP block: -1

Results for CSc1ncccc1C(=O)OCC(=O)NC1CCCc2ccccc21 (configuration not stated) ?
CSC inhib: -6; Mdm2 MdmX PPI: 22; MPTP block: -1; Beta apoptosis: -5

Results for CC(C)(C)CC(C)(C)NCC(O)COc1ccc2c(c1)CCC2 (configuration not stated) ?
CSC inhib: 39; SKKanGAS inh: 1; Mdm2 MdmX PPI: 48; Calb FLC: 0; MPTP block: 95*; Beta apoptosis: 3; Rh123 counter: -12; MPTP abs DR: 4.2*; MPTP cs DR: 48*

Results for O=C(NC(NNc1ccc([N+](=O)[O-])cc1)(C(F)(F)F)C(F)(F)F)c1ccc(Cl)cc1 ?
CSC inhib: 34; SKKanGAS inh: 33; Mdm2 MdmX PPI: 41; Calb FLC: inconclusive; MPTP block: 98*; Beta apoptosis: -3; Rh123 counter: 78*

Results for CCOc1ccc(NS(=O)(=O)c2ccc(C(=O)NCC(c3ccc(OC)cc3)N3CCCC3)cc2)cc1 (configuration not stated) ?
SKKanGAS inh: -7; Mdm2 MdmX PPI: 10; Calb FLC: 2; MPTP block: 85*; Beta apoptosis: 1; Rh123 counter: -12; MPTP abs DR: 9*; MPTP cs DR: >80

How did NC(c1ccccc1)c1csc(NC(=O)Nc2cccc(Cl)c2)n1 (configuration not stated) do in these assays?
MPTP block: 3

How did CS(=O)(=O)N(CC(=O)Nc1ccc(F)cc1F)C1CCCCC1 do in these assays?
CSC inhib: -12; SKKanGAS inh: -2; Mdm2 MdmX PPI: 13; Calb FLC: 0; MPTP block: -1

How did S=C(Nc1ccc(Oc2ccccc2)cc1)Nc1cccnc1 do in these assays?
CSC inhib: -3; SKKanGAS inh: -7; Mdm2 MdmX PPI: -24; Calb FLC: -8; MPTP block: 71*; Beta apoptosis: 0; Rh123 counter: 86*

How did O=C(COc1cc(Cl)c(Cl)cc1Cl)Nc1ccncc1 do in these assays?
CSC inhib: 18; SKKanGAS inh: -2; Mdm2 MdmX PPI: -5; Calb FLC: 9; MPTP block: 76*; Beta apoptosis: -4; Rh123 counter: 88*

How did Cc1cc(C(=O)NC2CCCc3c2cnn3-c2ccc(C(C)(C)C)cc2)nn1C (configuration not stated) do in these assays?
CSC inhib: 36; SKKanGAS inh: 2; Mdm2 MdmX PPI: 48; Calb FLC: -22; MPTP block: 89*; Beta apoptosis: 54; Rh123 counter: 105*

How did COc1ccc(C2SCCN2C(=S)Nc2ccc(Cl)cc2)cc1 (configuration not stated) do in these assays?
SKKanGAS inh: 0; Mdm2 MdmX PPI: -6; Calb FLC: -24; MPTP block: 34

Results for CCC1CCCCN1C(=O)c1cc(COc2ccc3ncccc3c2)on1 (configuration not stated) ?
CSC inhib: -4; SKKanGAS inh: -7; Mdm2 MdmX PPI: -24; Calb FLC: 15; MPTP block: 104*; Beta apoptosis: 113*; Rh123 counter: 81*

Results for CCOC(=O)C1(Cc2ccccc2C(F)(F)F)CCN(Cc2ccc(COC)o2)CC1 ?
CSC inhib: 7; SKKanGAS inh: -8; Mdm2 MdmX PPI: 26; Calb FLC: -15; MPTP block: 8

Results for O=C(Nc1ccc(N2CCCCC2)c(S(=O)(=O)Nc2ccccc2Cl)c1)c1cccnc1 ?
CSC inhib: 63; Mdm2 MdmX PPI: 30; MPTP block: 2; Beta apoptosis: 4

Results for S=C(NCc1ccccc1)Nc1ccc(Cl)cc1 ?
CSC inhib: -19; SKKanGAS inh: 10; Mdm2 MdmX PPI: 3; Calb FLC: -1; MPTP block: 72*; Beta apoptosis: 1; Rh123 counter: 81*

What do the screens show for `COC(=O)Cc1cc(=O)n2[nH]c(C)cc2n1`?
CSC inhib: 0; SKKanGAS inh: -1; Mdm2 MdmX PPI: 15; Calb FLC: 0; MPTP block: active; Beta apoptosis: -2; Rh123 counter: 2; MPTP abs DR: >100; MPTP cs DR: >80

What do the screens show for `O=C(COC(=O)c1ccc(Br)o1)NCc1ccccc1Cl`?
CSC inhib: -4; Mdm2 MdmX PPI: -1; MPTP block: 0; Beta apoptosis: -8

Results for Cc1ccc(NC(=O)C(C)c2ccc(-c3ccccc3)c(F)c2)cc1 (configuration not stated) ?
CSC inhib: 42; SKKanGAS inh: 39; Mdm2 MdmX PPI: 35; Calb FLC: -5; MPTP block: 89*; Beta apoptosis: 56; Rh123 counter: 110*
